# Shown is part of a subset that was picked to be rich in the strongest signals.
# What was measured:
# Test in all cases: glycan array binding signal (z-score within array); higher = stronger binding
# Settings in all cases: glycan notation: IUPAC condensed, linker removed; mutation: I144G
# [1] = molecular target: Fuc(a1-2)Gal(b1-3)GalNAc(b1-3)Gal(a1-4)Gal(b1-4)Glc
# In short: (§1)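 Negative Z-scores can be read as non-binding. The Z-score is calculated within each array and then averaged across arrays of one protein sequence at different concentrations or buffers and across linkers. Arrays, 3228 in all, were curated from the Consortium for Functional Glycomics database and kept only where the protein sequence was available.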
# [2] = molecular target: Fuc(a1-2)Gal(b1-3)GlcNAc(b1-3)[Fuc(a1-2)Gal(b1-3)GlcNAc(b1-6)]GalNAc
# In short: as §1
# [3] = molecular target: Fuc(a1-2)Gal(b1-4)[Fuc(a1-3)]GlcNAc(b1-3)[Neu5Ac(a2-6)Gal(b1-4)GlcNAc(b1-6)]Gal(b1-4)Glc
# In short: as §1
# [4] = molecular target: Fuc(a1-2)[Gal(a1-3)]Gal(b1-4)GlcNAc(b1-6)GalNAc
# In short: as §1
# [5] = molecular target: Fuc(a1-2)[GalNAc(a1-3)]Gal
# In short: as §1
# [6] = molecular target: Fuc(a1-2)[GalNAc(a1-3)]Gal(b1-3)GlcNAc(b1-2)Man(a1-3)[Fuc(a1-2)[GalNAc(a1-3)]Gal(b1-3)GlcNAc(b1-2)Man(a1-6)]Man(b1-4)GlcNAc(b1-4)[Fuc(a1-6)]GlcNAc
# In short: as §1
# [7] = molecular target: Gal(a1-3)Gal(b1-4)GlcNAc(b1-2)Man(a1-3)[Gal(a1-3)Gal(b1-4)GlcNAc(b1-2)Man(a1-6)]Man(b1-4)GlcNAc(b1-4)GlcNAc
# In short: as §1
# [8] = molecular target: Gal(a1-4)Gal(b1-4)GlcNAc(b1-3)Gal(b1-4)Glc
# In short: as §1
# [9] = molecular target: Gal(b1-3)Gal(b1-4)GlcNAc
# In short: as §1
# [10] = molecular target: Gal(b1-3)GalNAc(b1-4)[Neu5Ac(a2-3)]Gal(b1-4)Glc
# In short: as §1
# [11] = molecular target: Gal(b1-4)GlcNAc(b1-3)Gal(b1-3)GalNAc
# In short: as §1
# [12] = molecular target: Gal3S(b1-3)GalNAc
# In short: as §1
# [13] = molecular target: GlcA3S(b1-3)Gal(b1-4)GlcNAc(b1-2)Man
# In short: as §1
# [14] = molecular target: GlcA3S(b1-3)Gal(b1-4)GlcNAc(b1-3)Gal(b1-4)Glc
# In short: as §1
# [15] = molecular target: GlcNAc(b1-2)Man(a1-3)[GlcNAc(b1-4)][GlcNAc(b1-2)Man(a1-6)]Man(b1-4)GlcNAc(b1-4)[Fuc(a1-6)]GlcNAc
# In short: as §1
# [16] = molecular target: GlcNAc(b1-3)Gal(b1-3)GalNAc
# In short: as §1
# [17] = molecular target: GlcNAc(b1-6)GalNAc
# In short: as §1
# [18] = molecular target: Neu5Ac(a2-3)Gal(b1-3)GalNAc
# In short: as §1
# [19] = molecular target: Neu5Ac(a2-3)Gal(b1-3)GalNAc(b1-3)Gal(a1-4)Gal(b1-4)Glc
# In short: as §1
# [20] = molecular target: Neu5Ac(a2-3)Gal(b1-3)GalNAc(b1-4)[Neu5Ac(a2-3)]Gal(b1-4)Glc
# In short: as §1
# [21] = molecular target: Neu5Ac(a2-3)Gal(b1-3)GalNAc6S
# In short: as §1
# [22] = molecular target: Neu5Ac(a2-3)Gal(b1-3)[GlcNAc(b1-6)]GalNAc
# In short: as §1
# [23] = molecular target: Neu5Ac(a2-3)Gal(b1-4)GlcNAc(b1-2)Man(a1-3)[GlcNAc(b1-4)][Neu5Ac(a2-3)Gal(b1-4)GlcNAc(b1-2)Man(a1-6)]Man(b1-4)GlcNAc(b1-4)GlcNAc
# In short: as §1
# [24] = molecular target: Neu5Ac(a2-3)Gal(b1-4)GlcNAc(b1-2)[Neu5Ac(a2-3)Gal(b1-4)GlcNAc(b1-6)]Man(a1-6)[Neu5Ac(a2-3)Gal(b1-4)GlcNAc(b1-2)Man(a1-3)][GlcNAc(b1-4)]Man(b1-4)GlcNAc(b1-4)GlcNAc
# In short: as §1
# [25] = molecular target: Neu5Ac(a2-3)Gal(b1-4)GlcNAc(b1-3)Gal
# In short: as §1
# [26] = molecular target: Neu5Ac(a2-6)Gal(b1-4)GlcNAc(b1-2)Man(a1-3)[Neu5Ac(a2-6)Gal(b1-4)GlcNAc(b1-2)Man(a1-6)]Man(b1-4)GlcNAc(b1-4)GlcNAc
# In short: as §1
# [27] = molecular target: Neu5Ac(a2-6)Gal(b1-4)GlcNAc(b1-2)Man(a1-3)[Neu5Ac(a2-6)Gal(b1-4)GlcNAc(b1-2)Man(a1-6)]Man(b1-4)GlcNAc(b1-4)[Fuc(a1-6)]GlcNAc
# In short: as §1
# [28] = molecular target: Neu5Ac(a2-6)Gal(b1-4)GlcNAc(b1-3)Gal(b1-4)GlcNAc
# In short: as §1
# [29] = molecular target: Neu5Ac(a2-6)Gal(b1-4)GlcNAc(b1-3)Gal(b1-4)[Fuc(a1-3)]GlcNAc(b1-3)Gal(b1-4)[Fuc(a1-3)]GlcNAc
# In short: as §1
# [30] = molecular target: Neu5Ac(a2-8)Neu5Ac(a2-3)Gal(b1-3)GalNAc(b1-4)[Neu5Ac(a2-3)]Gal(b1-4)Glc
# In short: as §1
# [31] = molecular target: Neu5Ac9Ac(a2-3)Gal(b1-3)GlcNAc
# In short: as §1
# [32] = molecular target: Neu5Gc(a2-6)GalNAc
# In short: as §1
# [33] = molecular target: Neu5Gc(a2-8)Neu5Ac(a2-3)Gal(b1-4)GlcNAc
# In short: as §1
# [34] = molecular target: Neu5Gc(a2-8)Neu5Gc(a2-3)Gal(b1-4)GlcNAc
# In short: as §1
binder,measurement,setting,value
"rAAL-I144G (Agrocybe aegerita), Q6WY08 (protein) MQGVNIYNISAGTSVDLAAPVTTGDIVTFFSSALNLNAGAGNPNNTTLNLFAENGAYLLHIAFRLQENVIIFNSRQPDGPWLVEQRVSDVANQFAGIDGKAMVTVFDHGDKYQVVINEKTVIQYTKQISGLTLSLSYNATEETSGFSTVVEAVTYTGLALEHHHHHH",glycan array binding signal (z-score),[1],-0.112
same,glycan array binding signal (z-score),[2],-0.208
same,glycan array binding signal (z-score),[3],-0.075
same,glycan array binding signal (z-score),[4],-0.088
same,glycan array binding signal (z-score),[5],-0.166
same,glycan array binding signal (z-score),[6],-0.134
same,glycan array binding signal (z-score),[7],2.88
same,glycan array binding signal (z-score),[8],-0.026
same,glycan array binding signal (z-score),[9],-0.134
same,glycan array binding signal (z-score),[10],-0.191
same,glycan array binding signal (z-score),[11],-0.191
same,glycan array binding signal (z-score),[12],17.3
same,glycan array binding signal (z-score),[13],11.8
same,glycan array binding signal (z-score),[14],9.46
same,glycan array binding signal (z-score),[15],-0.15
same,glycan array binding signal (z-score),[16],-0.103
same,glycan array binding signal (z-score),[17],-0.16
same,glycan array binding signal (z-score),[18],1.67
same,glycan array binding signal (z-score),[19],1.35
same,glycan array binding signal (z-score),[20],1.33
same,glycan array binding signal (z-score),[21],4.09
same,glycan array binding signal (z-score),[22],1.74
same,glycan array binding signal (z-score),[23],1.63
same,glycan array binding signal (z-score),[24],-0.073
same,glycan array binding signal (z-score),[25],-0.059
same,glycan array binding signal (z-score),[26],-0.111
same,glycan array binding signal (z-score),[27],-0.049
same,glycan array binding signal (z-score),[28],-0.176
same,glycan array binding signal (z-score),[29],-0.095
same,glycan array binding signal (z-score),[30],1.99
same,glycan array binding signal (z-score),[31],-0.174
same,glycan array binding signal (z-score),[32],-0.086
same,glycan array binding signal (z-score),[33],-0.169
same,glycan array binding signal (z-score),[34],-0.122
